In the library only some 0.44% were active in any assay of this set; here they are far more common.
Anesthetic bind = binds horse apoferritin like a general anesthetic | P02791 | 350,000 tested, 0.074% active | Potency, µM (titrated, usually from 77.5 µM), for inactives: at the highest dose activity change, negative = displacement, actives largely listed as inhibitors | apoferritin/1-aminoanthracene competitive binding, fluorescence; further: on the % scale 0 is the no-effect control and ±100 the full control effect; nearly all actives have a fitted effect of over 20% in size
Target sequence (P02791 2-175 limits assumed): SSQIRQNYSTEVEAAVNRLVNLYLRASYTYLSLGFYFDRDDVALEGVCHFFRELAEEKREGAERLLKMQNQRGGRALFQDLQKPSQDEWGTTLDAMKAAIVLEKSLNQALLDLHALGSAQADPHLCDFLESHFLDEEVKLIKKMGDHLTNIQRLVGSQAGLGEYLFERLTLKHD
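Horse-spleen apoferritin (10 uM) was mixed with 50% saturated 1-aminoanthracene in PBS, exposed to compounds for 10 min at room temperature, and read for fluorescence (ex 380 nm, em 535 nm). Competitive displacement was fitted with a four-parameter Hill equation.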
TexasRed fluor = counter-screen for TRb-SRC2 inhibitors: fluorescence interference. 280,000 tested, 0.29% active. AID 1479. TRb/SRC2 Texas Red total fluorescence interference. Potency, µM (doses to about 106 µM), for inactives: top-dose fluorescence change, negative = quenching; active means well fitted curve in either direction with a large enough effect; inconclusive means small, poorly fitted or top-dose-only effect; further: on the % scale 0 is the no-effect control and ±100 the full control effect
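Flags fluorescent or light-absorbing compounds by total fluorescence, S + 2P, at 555 nm excitation and 632 nm emission. Mixture: 20 nM Texas Red SRC2 peptide, 0.6 uM human TRb LBD, 1 uM T3, 5% DMSO; compound exposure 5 h at ambient temperature.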
ERG-DNA inh = ERG Ets/DNA interaction inhibition. fluorescence polarization, His-ERG Ets domain / labelled DNA. Potency, µM (highest dose often 76.9 µM), without a hit: top-dose FP activity, negative = inhibition, hits mostly inhibitors. 370,000 tested, 0.028% active; active means well fitted inhibition curve with a large enough effect in the polarisation, with a control signal flat; inconclusive means small, poorly fitted or top-dose-only effect, or effect the other way, or a change in a side signal; inactive means no such curve, though single readings can be large or run the other way; the % refers to the polarisation;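 further: polarization taken with two DNA probes labelled with fluorescein and Texas red; % of control where 0% means no effect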
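His-tagged ERG Ets domain (1 uM in the protein solution; 300mM KCl, 50mM Tris-HCl, 1mM EDTA, 1mM DTT, pH 7.5) received compound, then a probe mix of 5 nM fluorescein-DNA and 100nM Texas-615-DNA. Fluorescence polarization was read for both dyes.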
TRb-SRC2 inh = inhibitors of human thyroid hormone receptor beta-SRC2 interaction; P10828; TRbeta-SRC2 peptide binding, fluorescence polarization; receptor liganded with 1 µM T3; Potency, µM (doses to about 106 µM), inactives show top-dose activity change, negative = inhibition, hits mostly inhibitors; 280,000 tested, 0.065% active;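 further: plate controls were bound peptide for no effect and peptide without receptor for full effect; nearly all actives have a fitted effect of over 50% in size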
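Assay buffer: 20 mM Tris-HCl, 100 mM NaCl, 10% glycerol, 1 mM EDTA, 0.01% NP-40, 1 mM DTT, 1 uM T3, 5% DMSO; TRb LBD 0.6 uM, Texas Red SRC2 20 nM; FP after 5 hr.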
RGS12 GoLoco inh = blocks human Gai1 binding to RGS12 GoLoco peptide, red readout. P63096. Gai1:RGS12 GoLoco peptide FP, rhodamine, 10 min. Potency, µM (series often up to 61.6 µM), for the others: at the highest dose activity, negative = inhibition, usual class: inhibitors. 230,000 tested, 0.44% active. AID 880; active means well fitted inhibition curve with a large enough effect, not every such curve was filed as active; inactive means no such curve, though single readings can be large or run the other way; further: on the % scale 0 is the no-effect control and ±100 the full control effect; nearly all actives have a fitted effect of over 30% in size
Target sequence (P63096 whole entry, looked up): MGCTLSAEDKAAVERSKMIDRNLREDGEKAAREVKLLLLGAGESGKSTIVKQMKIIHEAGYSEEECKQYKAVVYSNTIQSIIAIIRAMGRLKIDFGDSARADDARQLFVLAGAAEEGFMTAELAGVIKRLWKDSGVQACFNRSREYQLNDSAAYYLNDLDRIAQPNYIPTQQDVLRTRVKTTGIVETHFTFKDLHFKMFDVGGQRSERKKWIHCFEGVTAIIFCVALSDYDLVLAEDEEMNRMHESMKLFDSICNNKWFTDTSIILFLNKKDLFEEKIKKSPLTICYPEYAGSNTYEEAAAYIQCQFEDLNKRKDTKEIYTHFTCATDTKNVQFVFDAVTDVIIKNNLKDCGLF
* = called active by the depositor; ! = a repeat was not active; [ ] = remark or other dose. Unless noted, the call rests on the fitted dose curve; in most records, active means well fitted curve in the direction sought with a large enough effect; inconclusive means small, poorly fitted or top-dose-only effect, or another doubt; inactive means no such curve, though single readings can be large; an effect the other way counts as inactive or inconclusive. Potency means the concentration at half of the fitted maximal effect.

How did O=C(CSc1ncnc2scc(-c3ccccc3)c12)N1CCN(Cc2ccc3c(c2)OCO3)CC1 do in these assays?
Anesthetic bind: -21%; TexasRed fluor: 45µM*[fluorescent]; ERG-DNA inh: 31%; TRb-SRC2 inh: 4%

Results for CC(=O)/C(=N/Nc1ccccc1)Sc1nnc(CCc2ccccc2)n1-c1ccccc1 ?
Anesthetic bind: -7%; TexasRed fluor: 0.35µM*[quencher]; ERG-DNA inh: -1%; TRb-SRC2 inh: inconclusive; RGS12 GoLoco inh: 4%

How did CCCCOc1ccc(C(=O)CCN2CCOCC2)cc1 do in these assays?
Anesthetic bind: -21%; TexasRed fluor: -4%; ERG-DNA inh: 9%; TRb-SRC2 inh: 5.6µM*; RGS12 GoLoco inh: 1%

Results for O=C(O)c1ccc(O)cc1O ?
TexasRed fluor: -1%; ERG-DNA inh: 17%; TRb-SRC2 inh: 4%; RGS12 GoLoco inh: -10%

How did Fc1ccc(C2=CC(c3ccc(F)cc3)n3c(nc4ccccc43)N2)cc1 (centres undefined) do in these assays?
Anesthetic bind: inconclusive; TexasRed fluor: 2%; ERG-DNA inh: 6%; TRb-SRC2 inh: -1%

What do the screens show for `COC(=O)[C@H](CCSC)NC(=O)c1ccc(NC[C@@H](N)CS)cc1-c1ccccc1`?
Anesthetic bind: inconclusive; TexasRed fluor: -4%; TRb-SRC2 inh: 2%

How did CC(C)C[C@H](NC(=O)[C@H](CO)NC(=O)CNC(=O)[C@H](CCCCN)NC(=O)[C@H](CCCN=C(N)N)NC(=O)[C@H](C)NC(=O)[C@H](Cc1ccccc1)NC(=O)[C@@H](N)CCCN=C(N)N)C(=O)N[C@@H](CCCN=C(N)N)C(=O)N[C@@H](CCC(N)=O)C(=O)N[C@@H](CCCCN)C(=O)N[C@@H](CC(N)=O)C(=O)N[C@H](C(=O)O)C(C)C do in these assays?
Anesthetic bind: -7%; TexasRed fluor: -2%; TRb-SRC2 inh: 2%

How did CC[C@H](C)C(N)C(=O)O (some centres undefined) do in these assays?
Anesthetic bind: -3%; TexasRed fluor: -1%; TRb-SRC2 inh: 7%

How did O=c1cc(-c2ccc(O)cc2)oc2cc(O)cc(O)c12 do in these assays?
Anesthetic bind: -11%[29.3 µM]; TexasRed fluor: inconclusive; ERG-DNA inh: -11%; TRb-SRC2 inh: inconclusive; RGS12 GoLoco inh: 18µM*!

How did Cc1cccc(N2CCN(S(=O)(=O)c3ccc4c(c3)CC(=O)N4C)CC2)c1C do in these assays?
Anesthetic bind: 13%; TexasRed fluor: 22µM*[quencher]; ERG-DNA inh: 0%; TRb-SRC2 inh: -7%

Results for COc1ccccc1N1CCN(/N=C/c2cc(OC)c(O)c(OC)c2)CC1 ?
Anesthetic bind: -12%; TexasRed fluor: 1%; ERG-DNA inh: 4%; TRb-SRC2 inh: -4%; RGS12 GoLoco inh: 2.8µM*

How did CN(CC(=O)O/N=C(\N)c1ccc([N+](=O)[O-])cc1)S(=O)(=O)c1ccccc1 do in these assays?
Anesthetic bind: -23%; TexasRed fluor: -1%; ERG-DNA inh: 1%; TRb-SRC2 inh: -1%; RGS12 GoLoco inh: 5%

Results for CCC(C)C(N)C(=O)NC(CC(N)=O)C(=O)NC(CC(C)C)C(=O)NC(CCCCN)C(=O)NC(C)C(=O)NC(CC(C)C)C(=O)NC(C)C(=O)NC(C)C(=O)NC(CC(C)C)C(=O)NC(C)C(=O)NC(CCCCN)C(=O)NC(CCCCN)C(=O)NC(C(=O)NC(CC(C)C)C(N)=O)C(C)CC (centres undefined) ?
Anesthetic bind: inconclusive; TexasRed fluor: 1%; TRb-SRC2 inh: -10%

What do the screens show for `CCCCCc1ccc(OCCC[n+]2ccccc2)c(CCCCC)c1`?
Anesthetic bind: -17%; TexasRed fluor: -11%; ERG-DNA inh: -13%; TRb-SRC2 inh: 71µM*; RGS12 GoLoco inh: 8%

How did COc1ccc(NC(=O)c2ccco2)cc1NC(=O)c1ccc(OC(C)C)cc1 do in these assays?
Anesthetic bind: -23%; TexasRed fluor: 0.35µM*[quencher]; ERG-DNA inh: -3%; TRb-SRC2 inh: -12%

How did Cn1nc(C(=O)Nc2ccc(F)c(Cl)c2)c2c1-c1ccccc1S(=O)(=O)C2 do in these assays?
Anesthetic bind: -7%; TexasRed fluor: 0.0063µM*[quencher]; ERG-DNA inh: -4%; TRb-SRC2 inh: -25%

What do the screens show for `CCCCCCCCCCCCN`?
TexasRed fluor: -3%[201 µM]; TRb-SRC2 inh: 0%[201 µM]

Results for Cc1ccsc1C1NC(=O)c2c(sc3c2CCN(C)C3)N1 (centres undefined) ?
Anesthetic bind: 41%; TexasRed fluor: 17%; ERG-DNA inh: 14%; TRb-SRC2 inh: -11%; RGS12 GoLoco inh: 67%

How did CCCN(CCC)C(=O)Cn1c(=O)n(-c2ccc(CC)cc2)c(=O)c2c3c(sc21)CCC3 do in these assays?
Anesthetic bind: -13%; TexasRed fluor: 0.2µM*[quencher]; ERG-DNA inh: -10%; TRb-SRC2 inh: -6%

How did CCC(=O)NC1CCc2cccc(OC)c2C1 (centres undefined) do in these assays?
Anesthetic bind: inconclusive; TexasRed fluor: -3%; TRb-SRC2 inh: 10%; RGS12 GoLoco inh: 14%

Results for COc1ccccc1C1SCCN1S(C)(=O)=O (centres undefined) ?
Anesthetic bind: 11µM*; TexasRed fluor: 4%; ERG-DNA inh: 1%; TRb-SRC2 inh: 3%; RGS12 GoLoco inh: -2%

How did O=C(NCc1cccs1)C1CCN(C(=O)N2CCOc3ccccc32)CC1 do in these assays?
Anesthetic bind: -4%; TexasRed fluor: 0.56µM*[quencher]; ERG-DNA inh: 1%; TRb-SRC2 inh: -10%

How did CCCCOCCOCCOC(C)=O do in these assays?
TexasRed fluor: -5%[201 µM]; TRb-SRC2 inh: 2%[201 µM]

What do the screens show for `CC[C@H](C)[C@H](NC(=O)[C@H](C)NC(=O)CNC(=O)[C@H](CCCN=C(N)N)NC(=O)[C@H](C)NC(=O)[C@H](CC(C)C)NC(=O)[C@H](CCC(=O)O)NC(=O)[C@H](CC(C)C)NC(=O)[C@H](C)NC(=O)[C@@H](N)CCC(=O)O)C(=O)N[C@@H](Cc1ccccc1)C(=O)N[C@@H](CCC(N)=O)C(=O)N[C@@H](C)C(=O)O`?
Anesthetic bind: 0%; TexasRed fluor: 4%; TRb-SRC2 inh: 5%

Results for Nc1ccc(C23CC4CC(CC(O)(C4)C2)C3)cc1 ?
Anesthetic bind: 14µM*; TexasRed fluor: 0%; ERG-DNA inh: 8%; TRb-SRC2 inh: 0%; RGS12 GoLoco inh: -8%

What do the screens show for `CCc1ccccc1NC(=O)CN1C(=O)c2cccnc2Oc2ccc(Cl)cc21`?
Anesthetic bind: inconclusive; TexasRed fluor: 14µM*[quencher]; ERG-DNA inh: 7%; TRb-SRC2 inh: -6%

Results for COc1ccc2occ(C(=O)c3ccc(N)cc3)c2c1 ?
Anesthetic bind: -19%; ERG-DNA inh: 0%

What do the screens show for `COc1ccc(-c2cc(C(F)(F)F)nc(-n3cc(Br)cn3)n2)cc1`?
Anesthetic bind: -12%; TexasRed fluor: -4%; ERG-DNA inh: -11%; TRb-SRC2 inh: -3%; RGS12 GoLoco inh: 1%

Results for COc1ccc(NC(=O)N2CCc3nc(-c4ccc(OC)cc4C)c4c(c3C2)CO[C@@H](c2ccccc2)C4)cc1 ?
TexasRed fluor: -1%[11.2 µM]; TRb-SRC2 inh: -1%[11.2 µM]; RGS12 GoLoco inh: -23%[14.2 µM]

Results for COC(=O)c1cn(CC(=O)N2C(C)CCCC2C)c2ccccc12 (centres undefined) ?
Anesthetic bind: -16%; TexasRed fluor: -2%; ERG-DNA inh: 1%; TRb-SRC2 inh: 2%; RGS12 GoLoco inh: -7%
